In paper PMC5540273 (PLoS ONE, 2017):

How the values were obtained:
Conditions in all cases: concentration: 1 μM, replicates: in singlicate; n = 1
[1] = system: SBK1
[2] = system: SGK2
[3] = system: SGK3
[4] = system: SGK
[5] = system: SIK2
[6] = system: SIK
[7] = system: SLK
[8] = system: T1, SNARK
T1 construct: gene NUAK2

[9] = system: SNRK
[10] = system: SRC
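Further: KINOMEscan kinase panel screen.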

SMILES: Nc1nc(-c2ccc3c(N)n[nH]c3c2)cc(N2CCCCC2)n1 [GSK2228768]
- %Inh [1]: 3%
- %Inh [2]: 0%
- %Inh [3]: 0%
- %Inh [4]: 0%
- %Inh [5]: 0%
- %Inh [6]: 0%
- %Inh [7]: 5%
- %Inh [8]: 0%
- %Inh [9]: 0%
- %Inh [10]: 15%

SMILES: Fc1cccc(COc2ccc(Nc3ncnc4cc[nH]c34)cc2Cl)c1
- %Inh [1]: 52%
- %Inh [2]: 26%
- %Inh [3]: 40%
- %Inh [4]: 23%
- %Inh [5]: 0%
- %Inh [6]: 15%
- %Inh [7]: 34%
- %Inh [8]: 36%
- %Inh [9]: 21%
- %Inh [10]: 16%

SMILES: Fc1ccc(-c2ncn(CCCNCc3ccccc3)c2-c2ccncc2)cc1
- %Inh [1]: 0%
- %Inh [2]: 19%
- %Inh [3]: 0%
- %Inh [4]: 30%
- %Inh [5]: 0%
- %Inh [6]: 9%
- %Inh [7]: 35%
- %Inh [8]: 5%
- %Inh [9]: 5%
- %Inh [10]: 24%

SMILES: CNc1nccc(-c2c(-c3ccc(F)cc3)ncn2CCCN2CCOCC2)n1 [SB-222516]
- %Inh [1]: 0%
- %Inh [2]: 15%
- %Inh [3]: 44%
- %Inh [4]: 10%
- %Inh [5]: 0%
- %Inh [6]: 12%
- %Inh [7]: 5%
- %Inh [8]: 24%
- %Inh [9]: 18%
- %Inh [10]: 0%

SMILES: COc1ccc(-c2oc3ncnc(N)c3c2-c2ccc(OC)cc2)cc1 [SB-589132]
- %Inh [1]: 0%
- %Inh [2]: 5%
- %Inh [3]: 0%
- %Inh [4]: 9%
- %Inh [5]: 2%
- %Inh [6]: 1%
- %Inh [7]: 20%
- %Inh [8]: 0%
- %Inh [9]: 0%
- %Inh [10]: 40%

SMILES: Cn1ccc2ncnc(Nc3ccc(Oc4cccc(Cl)c4)c(Cl)c3)c21
- %Inh [1]: 15%
- %Inh [2]: 11%
- %Inh [3]: 10%
- %Inh [4]: 0%
- %Inh [5]: 0%
- %Inh [6]: 37%
- %Inh [7]: 33%
- %Inh [8]: 13%
- %Inh [9]: 0%
- %Inh [10]: 12%

SMILES: CC(C)(C)OC(=O)NC1CCCN(c2cc(-c3ccc4c(N)n[nH]c4c3)nc(N)n2)C1 (centres unmarked) [GSK2286096]
- %Inh [1]: 15%
- %Inh [2]: 0%
- %Inh [3]: 44%
- %Inh [4]: 0%
- %Inh [5]: 0%
- %Inh [6]: 0%
- %Inh [7]: 0%
- %Inh [8]: 0%
- %Inh [9]: 3%
- %Inh [10]: 0%

SMILES: Fc1cccc(COc2ccc(Nc3ncnc4sc(-c5ccc[nH]5)cc34)cc2Cl)c1 [GW707818]
- %Inh [1]: 0%
- %Inh [2]: 0%
- %Inh [3]: 19%
- %Inh [4]: 0%
- %Inh [5]: 0%
- %Inh [6]: 0%
- %Inh [7]: 24%
- %Inh [8]: 15%
- %Inh [9]: 1%
- %Inh [10]: 0%

SMILES: CS(=O)(=O)CCNCc1ccc(-c2ccc3ncnc(Nc4ccc(OCc5ccccc5)c(Cl)c4)c3c2)o1.Cl [GW574783]
- %Inh [1]: 3%
- %Inh [2]: 0%
- %Inh [3]: 0%
- %Inh [4]: 11%
- %Inh [5]: 0%
- %Inh [6]: 0%
- %Inh [7]: 25%
- %Inh [8]: 0%
- %Inh [9]: 0%
- %Inh [10]: 2%

SMILES: CC(=O)Nc1n[nH]c2ncc(-c3ccccc3)cc12 [SB-548492]
- %Inh [1]: 4%
- %Inh [2]: 9%
- %Inh [3]: 14%
- %Inh [4]: 20%
- %Inh [5]: 12%
- %Inh [6]: 14%
- %Inh [7]: 20%
- %Inh [8]: 3%
- %Inh [9]: 1%
- %Inh [10]: 0%

SMILES: CC(C)N1CCC(n2cnc(-c3ccc(F)cc3)c2-c2ccnc(N)n2)CC1 [SB-223132]
- %Inh [1]: 0%
- %Inh [2]: 0%
- %Inh [3]: 0%
- %Inh [4]: 0%
- %Inh [5]: 4%
- %Inh [6]: 14%
- %Inh [7]: 12%
- %Inh [8]: 0%
- %Inh [9]: 0%
- %Inh [10]: 0%

SMILES: CCc1nc(-c2cccc(C)c2)c(-c2ccnc(NC(=O)c3ccccc3)c2)s1
- %Inh [1]: 5%
- %Inh [2]: 17%
- %Inh [3]: 0%
- %Inh [4]: 13%
- %Inh [5]: 0%
- %Inh [6]: 25%
- %Inh [7]: 0%
- %Inh [8]: 0%
- %Inh [9]: 19%
- %Inh [10]: 5%

SMILES: Cn1ccc2ncnc(Oc3ccc(NC(=O)Nc4cccnc4)c(Cl)c3)c21
- %Inh [1]: 0%
- %Inh [2]: 8%
- %Inh [3]: 0%
- %Inh [4]: 3%
- %Inh [5]: 0%
- %Inh [6]: 19%
- %Inh [7]: 9%
- %Inh [8]: 0%
- %Inh [9]: 0%
- %Inh [10]: 16%

SMILES: COc1ccc(NC(=O)c2ccc(-c3cc(-c4nnc(C)o4)ccc3C)cc2)cc1 [GW595885]
- %Inh [1]: 26%
- %Inh [2]: 2%
- %Inh [3]: 0%
- %Inh [4]: 1%
- %Inh [5]: 0%
- %Inh [6]: 0%
- %Inh [7]: 10%
- %Inh [8]: 0%
- %Inh [9]: 0%
- %Inh [10]: 0%

SMILES: Nc1nc(-c2ccc3c(N)n[nH]c3c2)cc(N2CCC[C@@H](C(=O)Nc3ccccc3)C2)n1.O=C(O)C(F)(F)F.O=C(O)C(F)(F)F [GSK2288359]
- %Inh [1]: 0%
- %Inh [2]: 0%
- %Inh [3]: 8%
- %Inh [4]: 0%
- %Inh [5]: 0%
- %Inh [6]: 0%
- %Inh [7]: 0%
- %Inh [8]: 21%
- %Inh [9]: 0%
- %Inh [10]: 0%

SMILES: Nc1nc(-c2cccnc2)c(-c2ccnc3ccccc23)s1 [GW684083]
- %Inh [1]: 17%
- %Inh [2]: 9%
- %Inh [3]: 0%
- %Inh [4]: 45%
- %Inh [5]: 0%
- %Inh [6]: 4%
- %Inh [7]: 18%
- %Inh [8]: 0%
- %Inh [9]: 0%
- %Inh [10]: 2%

SMILES: CN1c2ccc(-c3ccc(C(=O)NCCO)cc3)cc2-c2[nH]ncc2S1(=O)=O
- %Inh [1]: 0%
- %Inh [2]: 23%
- %Inh [3]: 0%
- %Inh [4]: 10%
- %Inh [5]: 16%
- %Inh [6]: 16%
- %Inh [7]: 25%
- %Inh [8]: 0%
- %Inh [9]: 0%
- %Inh [10]: 46%
